A selection: hits, their analogues and other compounds. The true share with any hit is near 1.1%.
MOR-DOR ag: agonists of human mu-delta opioid receptor heterodimerization | activation, % at 9.3 µM | cells, OPRM1-OPRD1 heterodimerization, luminescence | 340,000 compounds, 0.3% hits | AID 504326; in the data active = activation above about 18%;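 also: 0% = vehicle-treated cells and 100% = reference agonist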
OPRM1-OPRD1 inv: mu-delta opioid heterodimer inverse agonism. P35372+P41143. cell-based MOR-DOR heterodimer luminescence. inhibition, % at 9.3 µM. 340,000 compounds, 0.21% hits. AID 504357; in the data active = inhibition above about 22%, passing the limit was not always enough;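 also: 0% = cells with DMSO and 100% = wells without cells with DMSO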
HTR5A ag: counter-screen for OPRM1-OPRD1 agonists: human HTR5A agonism; HTR5A agonist assay, luminescence, cell-based; P47898; activation, % at 9.3 µM; AID 504692; 340,000 compounds, 0.61% hits; in the data active = activation mostly above about 9.5%, no sharp cut-off; inactive = mostly below about 7.6%;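 also: 0% = cells with vehicle only and 100% = reference agonist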
Target sequence (P47898 whole entry, looked up): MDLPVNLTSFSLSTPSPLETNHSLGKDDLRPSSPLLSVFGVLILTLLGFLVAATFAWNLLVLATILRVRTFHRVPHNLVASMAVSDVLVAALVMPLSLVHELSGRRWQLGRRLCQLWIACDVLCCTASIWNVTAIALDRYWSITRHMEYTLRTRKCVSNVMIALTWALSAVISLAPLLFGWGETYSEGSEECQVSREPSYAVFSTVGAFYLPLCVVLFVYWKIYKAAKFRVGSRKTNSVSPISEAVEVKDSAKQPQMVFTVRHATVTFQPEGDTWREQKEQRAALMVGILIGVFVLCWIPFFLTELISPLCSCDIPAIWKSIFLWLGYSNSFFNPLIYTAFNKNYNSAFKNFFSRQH
HTR5A inv ag: counter-screen for OPRM1-OPRD1 inverse agonists: human HTR5A inverse agonism; P47898; HTR5A cell line, luminescence; inhibition, % at 9.3 µM; 340,000 compounds, 0.083% hits; AID 504634; in the data active = inhibition mostly above about 23%, no sharp cut-off; inactive = mostly below about 18%;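 also: 0% = cells with DMSO and 100% = no-cell wells with DMSO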
Bfl-1 A1 inh: inhibitors of the anti-apoptotic protein A1, read as caspase activation | MEF A1-2A-BIM cells, Caspase-Glo 3/7 luminescence, 3 h; percent of clofoctol response, vehicle zero | caspase activation, % (concentration not given with the values) | 330,000 compounds, 0.066% hits | AID 2462;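 active = over half of replicate activation scores above 10%, or exactly half above 10 with the replicate mean above 10; inconclusive = replicate mean below 10 yet half the replicates above 10; inactive = over half of replicates below 10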
The depositor's hits bear a star; ? = inconclusive; . = not tested or not shown.

SMILES | MOR-DOR ag | OPRM1-OPRD1 inv | HTR5A ag | HTR5A inv ag | Bfl-1 A1 inh
CC(C)c1cc(C(=O)N2CCCC(N3CCN(c4ccc(F)cc4)CC3)C2)n(C)n1 (centres undefined) | -3 | 16 | 10* | -5 | .
CC(C)C[C@H](NC(=O)c1nc[nH]c1C(=O)NC1CCN(C(=O)OC(C)(C)C)CC1)C(=O)OCc1ccccc1 | 17 | -95 | 12* | -38 | 0
COc1ccc(-c2nc(CN3CCC(c4ccccc4)CC3)c(C)o2)cc1OC | 4 | -22 | 4 | 6 | 0
COc1ccccc1CC(=O)N1CCN(S(=O)(=O)c2ccccc2)CC1 | -1 | 5 | 13* | 21 | 0
COc1ccc(CNC(=O)c2ccncc2)cc1 | -3 | 16 | 2 | -2 | 0
C/C(CC(=O)Nc1ccc(N(C)C)cc1)=N\NC(=O)c1ccccn1 | -3 | 15 | -3 | -9 | 0
CCC(C)NC(=O)CCn1c(-c2ccccc2)cc(C(C)=O)c1C (centres undefined) | -3 | 15 | 7 | 2 | 0
CC(C)C[C@@H](CN1CCC[C@@H]1CN1C(=O)C(=O)NC[C@@H]1Cc1ccccc1)N1C[C@H](Cc2ccccc2)N(CC2CCCCCC2)C(=O)C1=O | -1 | 7 | 10* | -39 | .
Cc1ccc(C(=O)CNc2ccccc2C)cc1 | -7 | 37 | 0 | -12 | -1
CC(C)N1C(=O)C(O)(C2COC(C)(C)CC2=O)c2ccccc21 (centres undefined) | -2 | 11 | 1 | -11 | 0
O=C(NCc1ccc(F)cc1)C1CCC(CNS(=O)(=O)c2cccs2)CC1 (centres undefined) | 4 | -26 | 14* | -23 | 0
O=S(=O)(Nc1cccc(-c2nc3cccnc3s2)c1)c1ccc2c(c1)OCCO2 | 2 | -12 | 13* | 2 | 0
O=C(NC(=S)Nc1c(Cl)ccc2nsnc12)c1ccccc1F | -1 | 7 | 10* | -7 | 0
Cc1cc(C(=O)NN)c2cc(Br)ccc2n1 | 1 | -4 | 13* | -41 | -1
O=C1OC(N2CCN(C(=O)c3ccco3)CC2)c2ccccc21 (centres undefined) | -2 | 13 | 9.9* | -15 | 2
COc1cc2c(-c3ccccc3)c(C)oc2cc1/C=N/NC(N)=S | 15 | -76 | 9 | -44 | 6.7*
Cc1cccc(CC2S/C(=N/N=C/c3ccco3)N(c3ccccc3)C2=O)c1 (centres undefined) | 5 | -29 | 14* | 7 | 1
COc1ccc(CCNC(=O)c2cn3ccc(C)cc3n2)cc1OC | 0 | -1 | 1 | 12 | 0
CCOC(=O)c1nnn(CC(=O)N2N=C(c3ccccc3)CC2c2ccccc2)c1C(=O)OCC (centres undefined) | 0 | 0 | -1 | -7 | 0
O=[N+]([O-])c1cccc(C=NNC(=S)NC23CC4CC(CC(C4)C2)C3)c1 | 0 | 2 | 1 | -5 | .
CC(C)(C)c1nn(-c2ccccc2)c2[nH]c(=O)c(CNCc3ccc4c(c3)OCO4)cc12 | 6 | -36 | 12* | -28 | 0
O=C(O)c1cccc(N2C(=O)c3cc([N+](=O)[O-])cc4cc([N+](=O)[O-])cc(c34)C2=O)c1 | 5 | -22 | -4 | 14 | -1
O=C(CN1CCN(S(=O)(=O)c2ccc(Cl)cc2)CC1)NC1CCCC1 | -1 | 3 | 0 | 0 | 1
COc1ccc(F)cc1S(=O)(=O)Nc1cc2c3c(c1)CC(=O)N3CCC2 | -1 | 7 | -1 | 15 | 0
CCCCSCCCNC(=O)C1CCC(CNS(=O)(=O)c2ccccc2)CC1 (centres undefined) | 2 | -11 | 12* | -49 | 0
SMILES | MOR-DOR ag | OPRM1-OPRD1 inv | HTR5A ag | HTR5A inv ag | Bfl-1 A1 inh
Cc1ccc2c(c1)C(c1ccc(O)cc1)(c1ccc(O)cc1)C(=O)N2C | -1 | 7 | 10* | -28 | 0
COC(=O)[C@@H]1[C@@H](C#N)C2(c3ccccc3-c3ccccc32)N(c2ccc(Cl)cc2)N1C#N | 10 | -52 | 8.7* | -9 | 3
COc1cccc(NC(=O)[C@@H](NC(=O)N2CCn3c2nc2ccccc23)C(C)C)c1 | . | . | . | . | 2
O=C(CCCOc1ccccc1)Nc1ccc(Cl)c(S(=O)(=O)N2CCOCC2)c1 | 2 | -10 | 1 | -5 | -1
COC(=O)c1c(NC(=O)CCC(=O)O)sc2c1CCCCC2 | -1 | 6 | 14* | -7 | 1
CC(=O)N1CCc2cc3nc(C)cc(C)c3cc21 | -3 | 15 | 2 | 10 | 0
CC(C)(C)C(=O)NC(=S)NNC(=O)c1ccncc1 | -7 | 32 | 3 | 4 | 0
O=C(COC(=O)c1cccnc1Cl)Nc1cccc(S(=O)(=O)N2CCOCC2)c1 | -3 | 13 | 12* | -42 | 1
O=C(Nc1cccnc1)c1cc(-c2cccnc2)nc2ccc(Br)cc12 | 3 | -19 | 3 | 12 | .
Cc1ccccc1N=Nc1c(O)[nH]c2ccccc12 | . | . | . | . | 0
COc1ccc(C(=O)C(CCC(CNC(C)(C)C)C(=O)c2ccc(OC)cc2)CNC(C)(C)C)cc1 (centres undefined) | 1 | -8 | 13* | -38 | 1
CCCn1c(C)cc(C(=O)COC(=O)c2cc(S(=O)(=O)NCC(C)C)c(Cl)cc2Cl)c1C | 0 | 0 | 14* | -10 | 0
CCO[C@@H]1OC(C(=O)N2CCN(Cc3ccccc3)CC2)=C[C@H](c2ccc(C(F)(F)F)cc2)[C@H]1CCCO | 4 | -21 | -4 | 9 | -2
Cc1nc2ccccc2c(=O)n1CCN1CCOCC1 | -3 | 14 | 1 | 8 | -1
COc1cc(/C=C(/C#N)C(=O)NCCc2c[nH]c3ccccc23)ccc1OCc1ccccc1F | 1 | -8 | 2 | 0 | 9.4*
Cc1ccsc1C(=O)Nc1cc(C(C)(C)C)nn1-c1ccccc1 | 1 | -3 | 14* | 22 | 0
CSc1cccc(N=C2C(=O)Nc3ccccc32)c1 | -11 | 52* | -4 | 16 | 1
CCOc1cccc2sc(N(CCN(C)C)C(=O)/C=C/c3cccs3)nc12 | 2 | -10 | 13* | -46 | 0
Cc1c(C(=O)N(C)C)sc2nc(-c3ccccn3)[nH]c(=O)c12 | -3 | 16 | 3 | -9 | 0
COc1cccc(CNC(=O)CSc2nc3c(oc4ccccc43)c(=O)n2CC2CCCO2)c1 (centres undefined) | -3 | 17 | 9 | -25 | 0
C=CCN1C(=O)C2(C(C#N)=C(N)Oc3n[nH]c(CCC)c32)c2ccccc21 (centres undefined) | -1 | 8 | 2 | 11 | 0
O=C(O)CC(Cc1ccc(Cl)cc1)C(=O)Nc1ccccc1 (centres undefined) | -1 | 7 | 10* | -38 | 0
CCOc1ccc(C(=O)Nc2cccc([N+](=O)[O-])c2)cc1Br | 4 | -19 | 9.2* | -22 | -3
CCOC(=O)CCS(=O)(=O)c1nc(-c2ccccc2)cc(C(F)(F)F)n1 | 3 | -18 | -9 | 0 | 9.7*
CN1C2CCC1CC(N(CCc1ccccc1)C(=O)c1ccc(Cl)cc1)C2 (centres undefined) | 2 | -11 | 2 | -8 | 1
CCn1ccnc1CNCc1cn(-c2cc(C)ccc2C)nc1-c1ccccc1 | 2 | -12 | -4 | 2 | 0
CC(=O)c1cc(-c2ccccc2)n(CC(=O)N2CCCC2)c1C | 1 | -5 | -3 | 0 | 0

Screens: PubChem BioAssay, several laboratories
